From PubChem BioAssay
Shown are actives, neighbours in structure and some others; about 1.8% of the full set was active somewhere.
PME-1 inh: blocks human protein phosphatase methylesterase 1; recombinant PME-1, FP-Rh probe fluorescence polarization; inhibition, % at 5.9 µM; actives 0.53% (n = 320,000); Q9Y570; AID 2130;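 active = inhibition above the campaign mean of all compounds plus 3 SD, cut at about 26% in these data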;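 note: competitive labeling of PME-1 active site by serine hydrolase directed probe; 0% = PME-1 with DMSO and 100% = wells lacking PME-1 enzyme; inhibitors block probe labeling so polarization falls and inhibition rises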
PAD4 FP inh: inhibitors of human PAD4 | Q9UM07 | recombinant PAD4, RCA probe fluorescence polarization | inhibition, % at 6.36 µM | actives 0.41% (n = 330,000) | AID 485272;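 active = percent inhibition above a cutoff equal to the mean of all tested compounds plus 3 SD, cut at about 15% in these data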;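 note: 0% = PAD4 with RCA probe and DMSO and 100% = probe without PAD4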
LYPLA1 inh: counter-screen for PME1 inhibitors: inhibitors of human LYPLA1; O75608; recombinant LYPLA1, FP-Rh probe fluorescence polarization; inhibition, % at 5.9 µM; actives 0.16% (n = 320,000);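 active = inhibition above the mean of all tested compounds plus 3 SD, set per campaign, cut at about 14% in these data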;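 note: inhibitors block serine hydrolase probe labeling of LYPLA1 so polarization falls; 0% = enzyme with DMSO and 100% = wells lacking LYPLA1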
Target sequence (O75608 whole entry, looked up): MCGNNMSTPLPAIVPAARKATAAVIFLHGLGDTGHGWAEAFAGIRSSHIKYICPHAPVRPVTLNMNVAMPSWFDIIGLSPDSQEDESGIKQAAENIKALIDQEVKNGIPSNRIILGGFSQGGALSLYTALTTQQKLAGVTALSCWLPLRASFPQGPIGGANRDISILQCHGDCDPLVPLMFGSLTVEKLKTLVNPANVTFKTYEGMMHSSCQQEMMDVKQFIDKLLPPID
LYPLA2 inh: counter-screen for PME1 inhibitors: inhibitors of human LYPLA2 | recombinant LYPLA2, FP-Rh probe fluorescence polarization | inhibition, % at 5.9 µM | actives 0.38% (n = 320,000) | AID 2177;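 active = inhibition above the screen-wide mean plus 3 SD, limit set per campaign, cut at about 26% in these data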;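 note: 0% = LYPLA2 with DMSO and 100% = wells lacking LYPLA2 enzyme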
GSTO1 inh: counter-screen for RBBP9 inhibitors: inhibitors of human GSTO1; inhibition, % at 5.96 µM; AID 1974; actives 1.1% (n = 300,000); recombinant GSTO1, activity-based probe fluorescence polarization;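 active = inhibition above the campaign mean inhibition plus 3 SD, cut at about 35% in these data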;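 note: 0% = GSTO1-1 with DMSO and 100% = wells lacking GSTO1-1 enzyme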
Target sequence (P78417 whole entry, looked up): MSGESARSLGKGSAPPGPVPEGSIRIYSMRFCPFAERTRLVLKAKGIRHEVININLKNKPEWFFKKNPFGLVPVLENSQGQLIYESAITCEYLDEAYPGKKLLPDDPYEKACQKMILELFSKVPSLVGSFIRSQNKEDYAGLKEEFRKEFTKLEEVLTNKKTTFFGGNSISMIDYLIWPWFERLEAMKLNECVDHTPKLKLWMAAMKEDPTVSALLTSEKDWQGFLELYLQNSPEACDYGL
Fam108B inh: Fam108B inhibition, counter-screen for RBBP9 inhibitors. recombinant Fam108B, FP-Rh probe fluorescence polarization. inhibition, % at 9.51 µM. actives 0.33% (n = 300,000). AID 1947;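 active = inhibition above the screen mean inhibition plus 3 SD, computed separately per campaign, cut at about 18% in these data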;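 note: inhibitors lower polarization as less probe binds the enzyme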
Fam108b inh conf: confirmation of mouse Fam108b serine hydrolase inhibitors; actives 44% (n = 930); shares compounds with Fam108B inh; AID 1978; recombinant Fam108b, FP-Rh probe fluorescence polarization; inhibition, % at 9.51 µM;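 active = inhibition above a limit from the primary screen, the mean over all compounds plus 3 SD, cut at about 19% in these data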;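 note: 0% = median of active Fam108b wells and 100% = catalytically dead S170A mutant; inhibitors free the probe so polarization falls as inhibition rises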
Fam108b ABPP HTS: inhibits mouse Fam108b in gel-based ABPP; shares compounds with Fam108B inh; recombinant Fam108b, fluorophosphonate probe; inhibition, % at 20 µM; actives 44% (n = 260); in the data active = inhibition above about 40%
Numbers without * were called inactive; · = not tested or not shown.

SMILES	PME-1 inh	PAD4 FP inh	LYPLA1 inh	LYPLA2 inh	GSTO1 inh	Fam108B inh	Fam108b inh conf	others
O=C(Nc1ccccc1N1CCCC1)C1CCN(C(=O)c2ccc(F)cc2)CC1	3	-1	-1	0	-1	-1	·
O=[N+]([O-])c1cc(N=Nc2ccc3ccccc3c2)ccc1O	10	-5	6	15	6	22*	13
Fc1ccc(-n2cc(-c3ccccc3)c3c(N4CCOCC4)ncnc32)cc1	-6	-7	1	2	10	-5	·
CC1=CC(=O)c2c(O)ccc(O)c2C1=O	26	23*	-4	25	69*	71*	43*	Fam108b ABPP HTS=65*
CC(=O)c1cccc(NC(=O)CN2C(=O)NC(C)(C)C2=O)c1	·	-1	·	·	·	·	·
O=C1c2c(O)cc(O)cc2O[C@H](c2ccc(O)cc2)[C@H]1O	-1	-2	0	20	0	-1	·
Cc1cc(C)cc(Nc2nc(-c3ccc(S(=O)(=O)N4CCCC4)cc3)cs2)c1	16	-3	-14	-6	-8	24*	0
O=S(=O)(NCc1ccccc1)c1ccc(NC(=S)NCc2ccco2)cc1	-1	-4	-3	-4	-9	-2	·
O=C(Nc1cccc(Cl)c1)Nc1ccc2c(c1)OCO2	20	1	-10	11	-1	19*	-1
O=C(NN=C1CCN(Cc2ccccc2)CC1)c1cc2ccccc2cc1O	29*	-3	-6	2	16	34*	-3
CC1(C)Cc2c(c(N3CCOCC3)nc3sc4c(NCc5ccccc5)nnnc4c23)CS1	-2	2	-3	-5	-8	-7	·
COc1ccc(NS(=O)(=O)c2ccc(-n3nnc4ccccc43)c([N+](=O)[O-])c2)cc1	7	-6	-3	0	-9	1	·
Oc1c(Br)cc(/C=N/Nc2ccc(Cl)nn2)cc1Br	12	-4	5	3	15	26*	-13
O=C(Nc1ccc(/C=C/c2nc3ccccc3o2)cc1)c1ccc(F)cc1	-2	1	-5	-9	2	-8	·
O=C(O)c1cccc(-c2ccc(/C=c3/sc4nc5ccccc5n4c3=O)o2)c1	-11	-2	10	4	-1	25*	9
COc1ccc(/C=N/NC(=O)c2cccc([N+](=O)[O-])c2)cc1OS(=O)(=O)c1ccccc1	2	3	2	-3	1	31*	26*
COc1cc(OC)cc(C(=O)Nc2ccc(N3CCN(C(=O)c4cccs4)CC3)cc2)c1	-4	-9	1	1	-4	5	·
Oc1c(Br)cc(Br)cc1CNc1cnc2ccccc2c1	46*	-9	-3	-3	15	4	·
O=c1oc2cc(O)ccc2cc1-c1nc2c(s1)CCc1ccccc1-2	9	2	0	0	7	22*	23*
C/C(=N\OCc1nc2ccccc2c(=O)n1/N=C/c1cc(C)cc([N+](=O)[O-])c1O)c1ccccc1	-5	2	-15	-17	32	24*	17
CN(/N=C/c1ccc(O)cc1O)c1nc(-c2ccccc2)cc(-c2ccccc2)n1	23	-5	-9	8	-3	33*	19*
Oc1cccc(Nc2nc(O)c(/C=C3\C=Nc4ccccc43)s2)c1	28*	-22	-19	-21	-109	44*	16
O=c1cc(N2CCCCC2)c(-c2ccccc2)nn1Cc1ccc(Cl)cc1	8	-4	-2	2	-3	0	·
CCN(CC(=O)Nc1c(C(=O)OC)[nH]c2ccc(Cl)cc12)c1ccc2c(c1)OCO2	40*	-1	-4	-1	11	21*	8
O=C(Cc1ccc([N+](=O)[O-])cc1)Nc1cccc(C(=O)N2CCCCC2)c1	·	2	·	·	·	·	·
COc1ccc(Nc2nc(-c3ccccc3O)nc3ccccc23)cc1	17	-2	-17	-4	-10	25*	-20
OCCNCc1ccc(OCc2ccc(Cl)cc2Cl)cc1	2	-1	2	0	9	2	·
